PubChem BioAssay (NCATS)
Records with an inconclusive call do not appear. Activity calls are given as the source filed them. Calls follow the shape of the dose curve; as a rule, active = well fitted curve in the direction sought with a large enough effect; inconclusive = small, poorly fitted or top-dose-only effect, or another doubt; inactive = no such curve, though single readings can be large; an effect the other way counts as inactive or inconclusive.

Tests used:
[1] = qHTS of pediatric cancer cell lines to identify multiple opportunities for drug repurposing: Primary screen for BT-37 cells (AID 1347094); also: potency is read from the fitted curve at half-maximal effect
Outline: (§1)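 500-1,000 cells/well; 5 h pre-incubation 37 °C/5% CO2; compound pinned; 48 h; CellTiter-Glo, 15 min RT; luminescence. MIPE 11-pt from 0.78 nM, NPC 8-pt from 0.59 nM final. Bortezomib 2.3 µM final as positive control.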

[2] = qHTS of pediatric cancer cell lines to identify multiple opportunities for drug repurposing: Primary screen for NB-EBc1 cells (AID 1347095); also: potency is read from the fitted curve at half-maximal effect
Outline: as §1

[3] = qHTS of pediatric cancer cell lines to identify multiple opportunities for drug repurposing: Primary screen for U-2 OS cells (AID 1347096); also: nearly all actives have a fitted effect of over 50% in size
Outline: (§2)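 Cells (500-1,000/well) in growth media were settled 5 h at 37 degrees C, then given compounds for 48 h. Viability was read as CellTiter-Glo luminescence. Primary runs used MIPE at 11 points (0.78 nM-46 µM) and NPC at 8 points (0.59 nM-46 µM); follow-ups used 11 points.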

[4] = qHTS of pediatric cancer cell lines to identify multiple opportunities for drug repurposing: Primary screen for Saos-2 cells (AID 1347097); also: nearly all actives have a fitted effect of over 40% in size; also: potency is read from the fitted curve at half-maximal effect
Outline: as §1

[5] = qHTS of pediatric cancer cell lines to identify multiple opportunities for drug repurposing: Primary screen for SK-N-SH cells (AID 1347098);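 also: DMSO served as neutral control and bortezomib at 2.3 µM as positive control; nearly all actives have a fitted effect of over 65% in size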
Outline: (§3)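 Cells (500-1,000/well) rested 5 h, then received compounds for 48 h; metabolically active cells were measured by CellTiter-Glo luminescence. Final concentrations spanned up to 46 µM (MIPE, 11-point) or 0.59 nM-46 µM (NPC, 8-point) in primary screens, 11-point in follow-ups.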

[6] = qHTS of pediatric cancer cell lines to identify multiple opportunities for drug repurposing: Primary screen for NB1643 cells (AID 1347099); also: nearly all actives have a fitted effect of over 50% in size; also: potency is read from the fitted curve at half-maximal effect
Outline: as §1

[7] = qHTS of pediatric cancer cell lines to identify multiple opportunities for drug repurposing: Primary screen for LAN-5 cells (AID 1347100); also: potency is read from the fitted curve at half-maximal effect
Outline: as §2

[8] = qHTS of pediatric cancer cell lines to identify multiple opportunities for drug repurposing: Primary screen for OHS-50 cells (AID 1347103); also: nearly all actives have a fitted effect of over 40% in size; also: potency is read from the fitted curve at half-maximal effect
Outline: as §3

[9] = qHTS of pediatric cancer cell lines to identify multiple opportunities for drug repurposing: Primary screen for RD cells (AID 1347104); also: nearly all actives have a fitted effect of over 55% in size; also: potency is read from the fitted curve at half-maximal effect
Outline: as §1

[10] = qHTS of pediatric cancer cell lines to identify multiple opportunities for drug repurposing: Primary screen for MG 63 (6-TG R) cells (AID 1347105); also: nearly all actives have a fitted effect of over 50% in size
Outline: as §1

[11] = qHTS of pediatric cancer cell lines to identify multiple opportunities for drug repurposing: Primary screen for control Hh wild type fibroblast cells (AID 1347106);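 also: series mostly up to about 46 µM; a drop in luminescence marks cytotoxicity and a rise apparent proliferation; nearly all actives have a fitted effect of over 55% in size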
Outline: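 Viability after 48 h compound treatment at 37C, 500-1,000 cells/well, read as ATP luminescence with CellTiter-Glo. Primary screens used 11-point (MIPE, 0.78 nM-46 µM) or 8-point (NPC, 0.59 nM-46 µM) final concentrations; follow-up screens used 11-point dilutions.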

[12] = qHTS of pediatric cancer cell lines to identify multiple opportunities for drug repurposing: Primary screen for Rh30 cells (AID 1347107); also: series mostly up to about 46 µM; nearly all actives have a fitted effect of over 75% in size
Outline: as §2

[13] = qHTS of pediatric cancer cell lines to identify multiple opportunities for drug repurposing: Primary screen for Rh41 cells (AID 1347108); also: nearly all actives have a fitted effect of over 70% in size; also: potency is read from the fitted curve at half-maximal effect
Outline: as §1

[14] = qHTS of pediatric cancer cell lines to identify multiple opportunities for drug repurposing: Confirmatory screen for NB1643 cells (AID 1347109); also: nearly all actives have a fitted effect of over 45% in size; also: potency is read from the fitted curve at half-maximal effect
Outline: as §2

[15] = qHTS of pediatric cancer cell lines to identify multiple opportunities for drug repurposing: Confirmatory screen for A673 cells (AID 1347110);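 also: cells exposed to compound for 48 h before the viability read; nearly all actives have a fitted effect of over 65% in size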; also: potency is read from the fitted curve at half-maximal effect
Outline: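 Cells plated at 500-1,000/well were treated five hours later with multi-point dilutions up to 46 µM final. After two days, CellTiter-Glo was added and luminescence read.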

[16] = qHTS of pediatric cancer cell lines to identify multiple opportunities for drug repurposing: Confirmatory screen for SK-N-MC cells (AID 1347111);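 also: potency is read from the fitted curve at half-maximal effect; cells exposed to compound for 48 h before the readout; nearly all actives have a fitted effect of over 70% in size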
Outline: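 Metabolically active cells were quantified by ATP-dependent luminescence (CellTiter-Glo, 15 min at room temperature) following 48 h treatment. Cells had been plated at 500-1,000 per well and settled for 5 h beforehand.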

[17] = qHTS of pediatric cancer cell lines to identify multiple opportunities for drug repurposing: Confirmatory screen for LAN-5 cells (AID 1347113); also: nearly all actives have a fitted effect of over 65% in size; also: potency is read from the fitted curve at half-maximal effect
Outline: as §2

[18] = qHTS of pediatric cancer cell lines to identify multiple opportunities for drug repurposing: Primary screen for BT-12 cells (AID 1347101); also: nearly all actives have a fitted effect of over 25% in size; also: potency is read from the fitted curve at half-maximal effect
Outline: as §3

[19] = qHTS of pediatric cancer cell lines to identify multiple opportunities for drug repurposing: Primary screen for Rh18 cells (AID 1347102); also: nearly all actives have a fitted effect of over 65% in size; also: potency is read from the fitted curve at half-maximal effect
Outline: as §2

[20] = qHTS of pediatric cancer cell lines to identify multiple opportunities for drug repurposing: Confirmatory screen for BT-12 cells (AID 1347112); also: nearly all actives have a fitted effect of over 55% in size; also: potency is read from the fitted curve at half-maximal effect
Outline: as §2

Measured: Potency

O=c1[nH]c2ccccc2n1CCCN1CCC(n2c(=O)[nH]c3cc(Cl)ccc32)CC1
active: [14] 7370 nM | [15] 26100 nM | [16] 5220 nM | [17] 9270 nM
not listed: [18] | [19] | [20]
inactive: all other assays above

Nc1ccncc1
not listed: [5] | [14] | [15] | [16] | [17] | [19] | [20]
inactive: all other assays above

CCC1(C2=NCCN2)Cc2ccccc2O1 (stereo unspecified)
not listed: [5] | [14] | [15] | [16] | [17] | [19] | [20]
inactive: all other assays above

Clc1cccc(N2CCNCC2)c1
not listed: [5] | [8] | [14] | [15] | [16] | [17] | [20]
inactive: all other assays above

Cc1ncc(CNC(=O)N(CCCl)N=O)c(N)n1
not listed: [5] | [14] | [15] | [16] | [17] | [19] | [20]
inactive: all other assays above

C[C@]12CC[C@H]3[C@@H](CCC4=CC(=O)CC[C@@H]43)[C@@H]1CC[C@@H]2OC(=O)CCc1ccccc1
not listed: [4] | [14] | [15] | [16] | [17] | [19] | [20]
inactive: all other assays above

NN=C(N)N
not listed: [2] | [14] | [15] | [16] | [17] | [19] | [20]
inactive: all other assays above

O=C(O)C(=O)c1cn(Cc2ccccc2)c2ccc(-c3ccc(OC(F)(F)F)cc3)cc12
active: [4] 23500 nM | [6] 23500 nM
inactive: [1] | [3] | [7] | [18] | [19] | [10] | [11] | [12]

CCN(C(C)=O)c1cccc(-c2ccnc3c(C#N)cnn23)c1
not listed: [2] | [5] | [14] | [15] | [16] | [17] | [19] | [20]
inactive: all other assays above

Cc1ccc(S(=O)(=O)N[C@@H](CCCCN)C(=O)CCl)cc1
not listed: [4] | [14] | [15] | [16] | [17] | [18] | [20]
inactive: all other assays above

C[C@@H]1[C@@H](C(=O)C[C@H]2O[C@@H]3O[C@]4(C)CC[C@@H]5[C@H](C)CC[C@@H]([C@H]2C)[C@@]35OO4)O[C@@H]2O[C@]3(C)CC[C@H]4[C@H](C)CC[C@@H]1[C@@]24OO3
active: [1] 1090 nM | [2] 469 nM | [6] 4690 nM | [7] 16600 nM | [18] 432 nM | [8] 385 nM | [15] 6570 nM | [16] 2930 nM | [20] 14700 nM
inactive: [3] | [19] | [10] | [11] | [12]

N[C@@H](Cc1ccc(Oc2cc(I)c(O)c(I)c2)c(I)c1)C(=O)O
not listed: [2] | [14] | [15] | [16] | [17] | [19] | [20]
inactive: all other assays above

COc1ccc(C(=O)c2c(C)n(CCN3CCOCC3)c3ccccc23)cc1
inactive: [1] | [3] | [4] | [6] | [7] | [18] | [9] | [10] | [11] | [12] | [13]

C[C@@H]1[C@@H](CC(C[C@H]2O[C@@H]3O[C@]4(C)CC[C@@H]5[C@H](C)CC[C@@H]([C@H]2C)[C@@]35OO4)C[S+](=O)([O-])c2ccc(COC(=O)N(C)C)cc2)O[C@@H]2O[C@]3(C)CC[C@H]4[C@H](C)CC[C@@H]1[C@@]24OO3 (stereo partly specified)
inactive: [3] | [11] | [12]
active: [1] 485 nM | [4] 118 nM | [6] 1050 nM | [7] 662 nM | [18] 344 nM | [19] 1660 nM | [8] 306 nM | [14] 414 nM | [16] 293 nM | [20] 657 nM | [17] 1040 nM

CCCC1CCCCN1 (stereo unspecified)
not listed: [2] | [5] | [14] | [15] | [16] | [17] | [20]
inactive: all other assays above

C#CCOC(C(=O)OCCN(C)C)(c1ccccc1)c1ccccc1
not listed: [2] | [14] | [15] | [16] | [17] | [19] | [20]
inactive: all other assays above

NP(N)(=O)NC(=O)c1ccc(F)cc1
not listed: [2] | [14] | [15] | [16] | [17] | [20]
inactive: all other assays above

COC[C@@H](NC(C)=O)C(=O)NCc1ccccc1
not listed: [5] | [6] | [16]
inactive: all other assays above

c1ccc(C2CC2)c(OCC2=NCCN2)c1
not listed: [4] | [8] | [14] | [15] | [16] | [17] | [19] | [20]
inactive: all other assays above

NCC1(CC(=O)O)CCCCC1
not listed: [2] | [14] | [15] | [16] | [17] | [20]
inactive: all other assays above

CC(C)(N)Cc1ccc(Cl)cc1
not listed: [2] | [8] | [14] | [15] | [16] | [17] | [20]
inactive: all other assays above

CC(CCc1ccccc1)NC(C)C(O)c1ccc(O)cc1 (stereo unspecified)
not listed: [2] | [8] | [13] | [14] | [15] | [16] | [17] | [20]
inactive: all other assays above

Cc1cccc(C)c1NC1=NCCCS1
not listed: [2] | [6] | [14] | [15] | [16] | [17] | [19] | [20]
inactive: all other assays above

CC[N+]1(C)CCCC(OC(=O)C(O)(c2ccccc2)c2ccccc2)C1 (stereo unspecified)
not listed: [2] | [5] | [14] | [15] | [16] | [17] | [20]
inactive: all other assays above

CC[C@@H](CO)NC(=O)[C@@H]1C=C2c3cccc4[nH]cc(c34)C[C@H]2N(C)C1
not listed: [2] | [14] | [15] | [16] | [17] | [20]
inactive: all other assays above

CC(C)(C)NCC(O)c1cc(Cl)c(N)c(Cl)c1 (stereo unspecified)
not listed: [2] | [14] | [15] | [16] | [17] | [19] | [20]
inactive: all other assays above

CCOP(=S)(OCC)Oc1cc(C)nc(C(C)C)n1
not listed: [2] | [14] | [15] | [16] | [17] | [20]
inactive: all other assays above

CCC(COC(=O)c1cc(OC)c(OC)c(OC)c1)(c1ccccc1)N(C)C (stereo unspecified)
inactive: [1] | [3] | [4] | [6] | [19] | [9] | [10] | [11] | [12] | [13]

Cc1sc2c(c1C)C(c1ccc(Cl)cc1)=N[C@@H](CC(=O)OC(C)(C)C)c1nnc(C)n1-2
active: [1] 1370 nM | [2] 4180 nM | [4] 1480 nM | [6] 5900 nM | [7] 590 nM | [8] 344 nM | [9] 590 nM | [13] 743 nM | [14] 1310 nM
inactive: [15]
